Compounds with a hit are over-represented: about 7.9% of the library has one in this group of screens.
KB-3-1 tox = kills parental KB-3-1 adenocarcinoma cells; Potency, µM (series often up to 46.1 µM), usual class: cytotoxic; 400,000 tested, 1.4% active; AID 1347075; KB-3-1 viability, CellTiter-Glo ATP luminescence, 72 h; note: nearly all actives have a fitted effect of over 60% in size
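Parental KB-3-1 viability, qHTS format: 72 h compound exposure, 37 °C; CellTiter-Glo; media-only wells and DMSO plates as controls; concentration-effect fits on corrected data.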
HT1080-NT tox = kills 2HG-producing HT-1080-NT fibrosarcoma cells | 360,000 tested, 1.6% active | Potency, µM (doses to about 46.1 µM), hits mostly cytotoxic | AID 686970 | HT-1080-NT fibrosarcoma viability, CellTiter-Glo ATP luminescence, 48 h;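 note: NT is the 2HG producing partner of a matched IDH1 knockdown line; nearly all actives have a fitted effect of over 55% in size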
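HT-1080-NT fibrosarcoma cells (2HG-overproducing), 750 cells/well in RPMI with 5% FBS, dosed after 2 h and incubated 48 h at 37C. CellTiter-Glo luminescence normalized to DMSO and no-cell wells; concentration-response curves fitted and classed.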
SW480 rereplic = inducers of DNA re-replication in SW480 colon cancer cells. 340,000 tested, 1.8% active. Potency, µM (top dose mostly 46.1 µM), hits mostly activators. SW480 DNA re-replication, Hoechst DNA content imaging, 48 h; note: nearly all actives have a fitted effect of over 55% in size
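Image-based read-out: total Hoechst fluorescence of nuclei (405 nm excitation, 500-530 nm emission), with hits raising the fraction of high-intensity nuclei. SW480 colon cells incubated 48 hr with compounds at 37 C.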
MCF10A rerep = inducers of DNA re-replication in MCF 10A breast cells. MCF 10A DNA re-replication, Hoechst nuclear intensity, 48 h. Potency, µM (series often up to 46.1 µM), usual class: activators. 350,000 tested, 2.9% active; note: nearly all actives have a fitted effect of over 50% in size
HT1080 IDH1KD tx = toxicity to HT-1080 IDH1 knockdown cells (counter line); HT-1080 IDH1 knockdown viability, ATP luminescence, 48 h; Potency, µM (titrated, usually from 46.1 µM), hits mostly cytotoxic; 360,000 tested, 2% active
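Cytotoxicity counter-line: IDH1KD HT-1080, 48 h, CellTiter-Glo. Curves classed by r2, magnitude and activity.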
KB-V1 cytotox = kills drug-selected multidrug resistant KB-V1 cells | AID 1347076 | 400,000 tested, 3.4% active | KB-V1 MDR cells viability, CellTiter-Glo, 72 h | Potency, µM (doses to about 46.1 µM), actives largely listed as cytotoxic; note: nearly all actives have a fitted effect of over 60% in size
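Cells of the MDR subline KB-V1 are plated, dosed with compound at multiple concentrations, and incubated 72 h at 37 degrees C; CellTiter-Glo is then added and luminescence read after 10 min.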
Each line names hits and unclear results; the compound was inactive in the other large screens; ! = a repeat was not active. Calls come from the whole dose curve; as a rule, active = well fitted curve in the direction sought with a large enough effect; inconclusive = small, poorly fitted or top-dose-only effect, or another doubt; inactive = no such curve, though single readings can be large; an effect the other way counts as inactive or inconclusive.

CN(C)c1nc(OCCNC(=O)Nc2ccccc2)nc(N(C)C)n1	none
O=C(Cn1c(COc2ccccc2)nc2ccccc21)Nc1cc(Cl)ccc1Cl	KB-3-1 tox inconclusive, KB-V1 cytotox 23.1µM
CCN(Cc1cccc(S(=O)(=O)O)c1)c1ccc(C(=C2C=CC(=[N+](CC)Cc3cccc(S(=O)(=O)O)c3)C=C2)c2ccccc2S(=O)(=O)[O-])cc1	none (no result: HT1080-NT tox, SW480 rereplic, MCF10A rerep, HT1080 IDH1KD tx)
COc1cccc(C2CC(=O)Nc3cc4c(cc32)CCC4)c1 (stereo not given)	KB-3-1 tox 7.3µM, HT1080-NT tox 23µM, SW480 rereplic 8.2µM, MCF10A rerep 5.2µM, HT1080 IDH1KD tx 26µM, KB-V1 cytotox 5.8µM
Cc1cc(C(=O)C(C)OC(=O)c2ccc(NC(=O)CC#N)cc2)c(C)n1-c1ccc(OC(F)F)cc1 (stereo not given)	KB-3-1 tox 2.9µM, HT1080 IDH1KD tx 26µM, KB-V1 cytotox 18µM
CCN=c1scc(C)n1/N=C/c1cc(Br)c(O)c(OC)c1	MCF10A rerep 21µM, HT1080 IDH1KD tx inconclusive
Cc1ccc(C(=O)N2CCCC(c3ccc(Cl)cc3)=N2)cc1	HT1080-NT tox inconclusive, SW480 rereplic inconclusive, MCF10A rerep 18.4µM, HT1080 IDH1KD tx inconclusive
CCN(C(=O)CCN1C(=O)/C(=C/c2ccccc2)SC1=S)C1CCS(=O)(=O)C1 (stereo not given)	KB-3-1 tox inconclusive, HT1080-NT tox inconclusive, SW480 rereplic inconclusive, MCF10A rerep inconclusive, HT1080 IDH1KD tx inconclusive
C[C@@H]1C(c2ccc(F)cc2)=NN(c2ccccc2)[C@H]1C(=O)N1CCOC1=O	KB-3-1 tox inconclusive, MCF10A rerep inconclusive
CCOc1ccc(S(=O)(=O)N2c3ccccc3CC2C)cc1 (stereo not given)	KB-3-1 tox 1.16µM, HT1080-NT tox 3.16µM, SW480 rereplic 1.64µM, MCF10A rerep inconclusive, HT1080 IDH1KD tx inconclusive, KB-V1 cytotox 1.46µM
Cc1cccc(CN2CCN(C3CN(C4CCCCC4)S(=O)(=O)C3)CC2)c1 (stereo not given)	KB-3-1 tox inconclusive, HT1080 IDH1KD tx inconclusive (no result: SW480 rereplic, MCF10A rerep)
COc1cccc(NC(=O)CN(C)C(=O)c2cccnc2Sc2ccc(C)c(C)c2)c1	KB-V1 cytotox inconclusive
Cc1sc2ncnc(OCC(=O)c3ccc(S(=O)(=O)N4CCCC4)cc3)c2c1C	KB-3-1 tox inconclusive, KB-V1 cytotox 4.61µM
CCCCCC[N+](C)(C)CCSSCC[N+](C)(C)CCCCCC	none
CC(OC(=O)C1CCN(c2ccc(C(F)(F)F)cn2)CC1)C(=O)NC1CCCCC1C (stereo not given)	KB-V1 cytotox 23µM
O=C(NCc1ccco1)c1cc(-c2ccc3c(c2)OCO3)on1	HT1080-NT tox 2.2µM, HT1080 IDH1KD tx inconclusive
CC(=O)OCCCNc1cc(Sc2ccc(Cl)cc2)c2nonc2c1[N+](=O)[O-]	MCF10A rerep 4.6µM (no result: SW480 rereplic)
O=C(Nc1c(F)cccc1F)c1ccc2c(c1)CCN2S(=O)(=O)c1ccccc1	none
COc1ccc(C(=O)Nc2nc3ccccc3n2CCOc2ccc(Cl)cc2)cc1	none (no result: HT1080-NT tox, SW480 rereplic, MCF10A rerep, HT1080 IDH1KD tx)
Cc1ccc2nc(Nc3nc(C)cc(-c4ccccc4)n3)[nH]c(=O)c2c1	KB-V1 cytotox inconclusive
O=C(NCCc1ccccc1)c1cc(S(=O)(=O)N2CCOCC2)ccc1F	none
Nc1ncnc2c1ncn2[C@@H]1O[C@H](C(=O)N2CCN(Cc3ccccn3)CC2)[C@@H](O)[C@H]1O	none (no result: SW480 rereplic, MCF10A rerep)
Cc1c(O)ccc2c3c(c(=O)oc12)CCC(C)C3 (stereo not given)	KB-V1 cytotox inconclusive
O=C(NC1c2ccccc2-c2ccccc21)N1CCCCC1	KB-3-1 tox inconclusive, KB-V1 cytotox 16µM
N#CC1=C(N)Oc2c(ccc3cccnc23)C1c1cccnc1 (stereo not given)	KB-3-1 tox inconclusive, HT1080-NT tox 7.3µM, SW480 rereplic 2.6µM, MCF10A rerep 8.2µM, HT1080 IDH1KD tx 8.2µM, KB-V1 cytotox inconclusive
O=C(Nc1ccc(C(F)(F)F)cc1)N1CCN(c2ccnc3cc(Cl)ccc23)CC1	HT1080-NT tox inconclusive, SW480 rereplic inconclusive, MCF10A rerep inconclusive, HT1080 IDH1KD tx 29.1µM, KB-V1 cytotox inconclusive
CCOC(=O)C1(Cc2ccccc2C(F)(F)F)CCN(CC(O)CO)CC1 (stereo not given)	none
CCOc1cccc(C2C(C#N)=C(N)Oc3cc(C)[nH]c(=O)c32)c1OCC (stereo not given)	none

Screening data (PubChem BioAssay)
